# Results published in PubChem BioAssay (NCATS).
# A number with no mark means an inactive call. No rule for the calls is given here.
# System: HIV-1 nucleocapsid protein NCp7 (binding to TG oligonucleotide)
# Test: HIV Nucleocapsid (AID 346);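 also: potency is for inhibitors that block NC binding and lower polarization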
# Conditions: HIV-1 NC / fluorescein-TGTGTGTG probe, fluorescence polarization
# Method in brief: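 HIV-1 NC (100 nM) binding to fluorescein-labelled ssDNA TG4xF (10 nM) in Hepes pH 7.5, 250mM NaCl, 1uM ZnCl2, TCEP and 2-mercaptoethanol; compounds pin-transferred, 1 hr room temperature, fluorescence polarization read on CCD imager.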
# Potency is read from the fitted curve at half-maximal effect.
row,SMILES,Potency
1,COCCNc1ncnc2ccc(-c3ccccc3CN(C)C)cc12,> 20 µM
2,COc1ccc(C(=O)N2CCC3(CCN(Cc4ccncc4)CC3)CC2)cc1,> 20 µM
3,COc1cccc(Cn2c(=O)c(-c3cccs3)nc3cnc(Nc4cccc(OC)c4)nc32)c1,> 20 µM
4,COc1cccc(-c2nc(NCc3ccccc3OC)c3ccccc3n2)c1,> 20 µM
5,Cc1cnc(CNc2ccnc(-c3ccc(N(C)C)cc3)n2)cn1,> 20 µM
6,Cc1ccccc1-c1cncnc1N(C)Cc1ccco1,> 20 µM
7,Cc1cnc(CNc2ncncc2-c2ccc3c(c2)OCO3)cn1,> 20 µM
8,N#Cc1cccc(-c2nccc(NCc3cccs3)n2)c1,> 20 µM
9,COCC(=O)N1CCC2(CCCN(Cc3ccc(C#N)cc3)C2)CC1,> 20 µM
10,COc1cccc(Nc2ncc3nc(C)c(=O)n(C[C@H]4CCCO4)c3n2)c1,> 20 µM
11,CN(C)c1ncc2nc(-c3ccc(Cl)cc3)c(=O)n(C)c2n1,> 20 µM
12,CNc1cc(-c2ccccc2C(F)(F)F)ncn1,> 20 µM
13,COc1ccc(-c2nc3cnc(N4CCNCC4)nc3n(-c3ccccc3)c2=O)cc1,> 20 µM
14,O=c1cnc2cnc(OCc3ccccc3)nc2n1Cc1ccc(F)cc1,> 20 µM
15,COc1ccccc1CN1CC[C@@]2(CCCN(S(=O)(=O)c3ccccc3)C2)C1,> 20 µM
16,COc1ncc2nc(CCc3ccccc3)c(=O)n(-c3ccccc3)c2n1,> 20 µM
17,O=C(c1csnn1)N1CCC2(CCCN(Cc3ccccc3)C2)CC1,> 20 µM
18,CNc1ccnc(-c2c(C)noc2C)n1,> 20 µM
19,CN(C)c1ccc(-c2cncnc2-n2ccnc2)cc1,> 20 µM
20,COCCNc1ccnc(-c2cccc(NS(C)(=O)=O)c2)n1,> 20 µM

row,SMILES,Potency
1,COC(=O)N1CCC2(CCN(Cc3ccccc3OC)CC2)CC1,> 20 µM
2,CC(C)CN1CCCC2(CCN(C(=O)c3csnn3)CC2)C1,> 20 µM
3,CCNc1ncc2nc(-c3ccc(F)cc3)c(=O)n(Cc3ccc(F)cc3)c2n1,> 20 µM
4,COc1ccc(C(=O)N2CCC[C@@]3(CCN(C(=O)Nc4ccccc4)C3)C2)cc1,> 20 µM
5,N#CCCn1c(=O)c(-c2cccc(C#N)c2)nc2cnc(Oc3ccccc3)nc21,> 20 µM
6,CC(C)CN1CC[C@@]2(CCCN(C(=O)c3cccc(F)c3)C2)C1,> 20 µM
7,COc1ccccc1CNc1nc(-c2ccccc2CN(C)C)nc2ccccc12,> 20 µM
8,COCCn1c(=O)c(-c2cc(F)cc(F)c2)nc2cnc(N3CCN(C)CC3)nc21,> 20 µM
9,COc1cccc(-c2cncnc2Nc2ccccc2)c1,> 20 µM
10,COc1ccccc1-c1ccc2ncnc(NCc3cnc(C)cn3)c2c1,> 20 µM
11,COc1ccc(Oc2ncc3nc(C)c(=O)n(CCc4ccccc4)c3n2)cc1,> 20 µM
12,COC(=O)N1CCC2(CC1)CN(C(=O)Nc1ccccc1)C2,> 20 µM
13,N#CCCn1c(=O)c(-c2ccc(Cl)cc2)nc2cnc(Oc3cccc(Cl)c3)nc21,> 4 µM
14,Cc1nc2cnc(N3CCOCC3)nc2n(CCC#N)c1=O,> 20 µM
15,COc1ccccc1-c1cncnc1NCc1cccc(C)c1,> 20 µM
16,O=C(c1cc(C(F)(F)F)cc(C(F)(F)F)c1)N1CCC[C@@]2(CCN(c3ccccc3)C2)C1,> 20 µM
17,COCC(=O)N1CCC[C@@]2(CCN(c3ccccn3)C2)C1,> 20 µM
18,COc1ccccc1CN1CC[C@@]2(CCCN(C(=O)c3cccn3C)C2)C1,> 20 µM
19,CN(C)C(=O)c1ccc(-c2ccc3ncnc(NCCN4CCOCC4)c3c2)cc1,> 20 µM
20,O=C(c1cnccn1)N1CCC2(CC1)CCN(c1cccc(-c3ccccc3)c1)CC2,> 20 µM
